Screening data: PubChem, National Center for Advancing Translational Sciences (NCATS)
FLuc counter: qHTS profiling assay for firefly luciferase inhibitor/activator using purifed enzyme and Km concentrations of substrates (counterscreen for miR-21 project) | Luciferin 4-monooxygenase (Photinus pyralis), P08659 | 6.9% of 360,000 active | purified FLuc, Km substrates, luminescence inhibition | Potency, µM (top dose mostly 57.5 µM), most hits filed as inhibitors; further: nearly all actives have a fitted effect of over 55% in size
Target sequence (P08659 whole entry, looked up): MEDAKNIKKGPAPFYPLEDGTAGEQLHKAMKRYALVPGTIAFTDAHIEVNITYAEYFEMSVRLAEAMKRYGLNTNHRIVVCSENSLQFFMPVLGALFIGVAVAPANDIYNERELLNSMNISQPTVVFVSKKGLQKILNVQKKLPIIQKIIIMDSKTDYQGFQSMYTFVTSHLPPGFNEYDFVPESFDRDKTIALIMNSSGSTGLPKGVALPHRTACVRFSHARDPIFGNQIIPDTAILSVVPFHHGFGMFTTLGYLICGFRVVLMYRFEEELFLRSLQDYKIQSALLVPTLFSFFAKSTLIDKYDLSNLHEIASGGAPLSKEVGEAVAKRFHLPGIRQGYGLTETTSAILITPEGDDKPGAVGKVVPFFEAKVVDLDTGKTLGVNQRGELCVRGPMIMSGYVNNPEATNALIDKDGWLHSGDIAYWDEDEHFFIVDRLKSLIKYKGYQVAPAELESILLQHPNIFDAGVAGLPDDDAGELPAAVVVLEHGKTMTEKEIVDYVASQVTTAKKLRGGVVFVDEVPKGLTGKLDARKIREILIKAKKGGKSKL
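Purified P. pyralis luciferase (10nM final) with 10uM D-luciferin and 10uM ATP (Km levels) in 50mM Tris acetate pH 7.5, 10mM Mg acetate, 0.01% Tween-20, 0.05% BSA; qHTS 6-point titration, ~60 µM downward; luminescence read.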
Rab9 prom act: qHTS Assay for Rab9 Promoter Activators | Huh7 Rab9 promoter-luciferase reporter, luminescence, 24 h | Potency, µM (series often up to 9.22 µM), usual class: activators | 2.8% of 320,000 active; further: nearly all actives have a fitted effect of over 60% in size
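Measured in stably transfected Huh7 cells bearing a Rab9 promoter–luciferase construct: 24 h compound treatment at 37 °C, followed by luminescence detection.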
ELG1 genotox: qHTS screen for small molecules that induce genotoxicity in human embryonic kidney (HEK293T) cells expressing luciferase-tagged ELG1 | HEK293T ELG1-luciferase reporter, luminescence, 16 h | Potency, µM (series often up to 46 µM), actives largely listed as activators | 1.3% of 330,000 active; further: nearly all actives have a fitted effect of over 60% in size
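Luminescence read-out: rising ELG1-luciferase signal, reflecting elevated ELG1 protein under genetic stress, flags genotoxic compounds. Cells were treated for 16 hr at 37 °C before ONE-Glo detection.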
SMN2 splice up: qHTS Assay for Enhancers of SMN2 Splice Variant Expression. HEK293 SMN2-luciferase splicing reporter, luminescence, 30-36 h. Potency, µM (series often up to 46.1 µM), hits mostly activators. 2.8% of 210,000 active; further: nearly all actives have a fitted effect of over 55% in size
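qHTS luciferase splicing reporter: luminescence rises when SMN2 exon 7 is included in transfected HEK293 cells. Compound exposure lasted 30-36 h at 37C, with 4.5 mM final sodium butyrate as control, followed by a ONE-Glo read.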
NPC1 promoter act: qHTS Assay for NPC1 Promoter Activators; AID 485313, 2010; 2.4% of 320,000 active; Huh7 NPC1 promoter luciferase reporter, 24 h; Potency, µM (titrated, usually from 9.22 µM), usual class: activators; further: nearly all actives have a fitted effect of over 60% in size
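Luciferase expression driven by the NPC1 promoter was measured in stably transfected Huh7 cells after a 24 h compound incubation, using a luciferase reagent and a luminescence read.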
ELG1 DNA repair: qHTS screen for small molecules that inhibit ELG1-dependent DNA repair in human embryonic kidney (HEK293T) cells expressing luciferase-tagged ELG1; HEK293T ELG1-luciferase reporter, luminescence, 16 h; DNA damage induced by 5-fluorouridine; Potency, µM (titrated, usually from 46.1 µM), hits mostly inhibitors; 2.3% of 330,000 active; AID 504467, 2011; further: nearly all actives have a fitted effect of over 55% in size
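Cells (2,000 per well) received 5-fluorouridine plus test compound or DMSO and were incubated 16 hr at 37 °C, 5% CO2. Luciferase activity was read by luminescence 30 min after ONE-Glo addition; signal suppression marked inhibition of damage-induced ELG1 function.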
Hits are given with their value; [ ] = remark or other dose. Compounds with a hit are over-represented: about 9.2% of the library has one in this group of screens. The call rests on the fitted dose curve; in most records, active means well fitted curve in the direction sought with a large enough effect; inconclusive means small, poorly fitted or top-dose-only effect, or another doubt; inactive means no such curve, though single readings can be large; an effect the other way counts as inactive or inconclusive.

`N=C1C(c2ccccc2)=C(O)CN1CCCO` gave FLuc counter inactive, Rab9 prom act inactive, ELG1 genotox inactive, SMN2 splice up inactive, NPC1 promoter act inactive and ELG1 DNA repair inactive.
For CC(=O)c1cccc(NC(=O)CSC(=O)c2ccccc2)c1 the results were FLuc counter 17µM, Rab9 prom act inactive, ELG1 genotox inactive, SMN2 splice up inactive, NPC1 promoter act inactive and ELG1 DNA repair inactive.
Screening O=C(NCc1cn(-c2ccccc2)nc1-c1ccccc1)c1cccc([N+](=O)[O-])c1 returned FLuc counter inconclusive, Rab9 prom act inactive, ELG1 genotox inactive, SMN2 splice up inactive, NPC1 promoter act inactive and ELG1 DNA repair 21µM.
Cc1cc2cc(CN(Cc3ccc4c(c3)OCO4)C(=O)c3cnccn3)c3nnnn3c2cc1C was read as FLuc counter inactive, Rab9 prom act inactive, ELG1 genotox inactive, SMN2 splice up inactive, NPC1 promoter act inactive and ELG1 DNA repair 16.4µM.
For COc1ccc(-c2cc(C(=O)N3CCN(c4ccccc4O)CC3)c3ccccc3n2)cc1OC the results were FLuc counter 9.5µM, Rab9 prom act inactive, ELG1 genotox inactive, NPC1 promoter act inactive and ELG1 DNA repair 9.2µM.
Screening COc1cccc(CNC(=O)c2cnc3c(-c4ccc(F)cc4)c(C)nn3c2C)c1 returned FLuc counter inactive.
CCOC(=O)N1CCN(C(=O)c2ccc3c(c2)N(Cc2cc(C)ccc2C)C(=O)c2ccccc2S3=O)CC1 (stereo not given) was read as FLuc counter inactive, Rab9 prom act inactive, ELG1 genotox inactive, SMN2 splice up inconclusive, NPC1 promoter act inactive and ELG1 DNA repair inactive.
CCOc1ccc2ncc(S(=O)(=O)c3ccccc3)c(N3CCC4(CC3)OCCO4)c2c1 was read as FLuc counter inactive, Rab9 prom act inactive, ELG1 genotox inactive, SMN2 splice up inactive, NPC1 promoter act inactive and ELG1 DNA repair inconclusive.
Screening COc1ccccc1N1CCN(C(=O)CSc2nc(-c3ccc(C(C)C)cc3)no2)CC1 returned FLuc counter 2.13µM.
O=C(Nc1ccccc1)Nc1ccc2snnc2c1 was read as FLuc counter 11µM, Rab9 prom act inconclusive, ELG1 genotox inactive, SMN2 splice up 11µM, NPC1 promoter act inconclusive and ELG1 DNA repair inconclusive.
`Nc1nc(Nc2ccccc2F)sc1C(=O)c1ccccc1` gave FLuc counter 6µM, Rab9 prom act 0.71µM, ELG1 genotox inconclusive, NPC1 promoter act inconclusive and ELG1 DNA repair inconclusive.
Screening CCCC(=O)Nc1nc2ccc3nc(C)sc3c2s1 returned FLuc counter inconclusive, Rab9 prom act inconclusive, ELG1 genotox inconclusive, SMN2 splice up inconclusive, NPC1 promoter act inactive and ELG1 DNA repair inactive.
For O=C(NC1CCCCC1)c1ccc(-c2ccccc2[N+](=O)[O-])o1 the results were FLuc counter 3.79µM, Rab9 prom act 1.41µM, ELG1 genotox 2.06µM, NPC1 promoter act 0.708µM and ELG1 DNA repair inconclusive.
Screening CCCCCCCCCCCCCCCC[n+]1cccc2ccccc21 returned FLuc counter inactive, Rab9 prom act inactive, ELG1 genotox inactive, SMN2 splice up inactive, NPC1 promoter act inactive and ELG1 DNA repair 13µM.
Screening CCSc1nnc(SCC(=O)Nc2cc(C)on2)s1 returned ELG1 genotox inactive and ELG1 DNA repair inactive.
`O=C(COC(=O)CN1C(=O)c2ccccc2C1=O)NC1CCCCC1` gave FLuc counter inactive, Rab9 prom act inactive, ELG1 genotox inactive, NPC1 promoter act inactive and ELG1 DNA repair inactive.
O=[N+]([O-])c1cc(N=Nc2ccc3ccccc3c2)ccc1O was read as FLuc counter 3.38µM, Rab9 prom act 2µM, ELG1 genotox inconclusive, NPC1 promoter act 2.24µM and ELG1 DNA repair inconclusive.
CCN(Cc1ccccc1)C(=O)Cn1c(=O)n(-c2ccccc2)c(=O)c2c1c1cc(C)ccc1n2C was read as FLuc counter inactive.
For O=C(c1cc2cc(Br)ccc2o1)N1CCN(c2ccccc2)CC1 the results were FLuc counter 19µM, Rab9 prom act inactive, ELG1 genotox inconclusive, NPC1 promoter act inactive and ELG1 DNA repair inconclusive.
Cc1cc(=O)oc2cc(O)c(CN(C)CC(=O)O)cc12 was read as SMN2 splice up inactive[9.22 µM].
Cc1ccc(-c2cc(C(=O)NCCCn3ccnc3)c3ccccc3n2)s1 was read as FLuc counter 17µM, Rab9 prom act inactive, ELG1 genotox inactive, SMN2 splice up inactive, NPC1 promoter act inactive and ELG1 DNA repair inactive.
For CCN(CC)CCN1C(=O)c2ccccc2NC1c1ccc(F)cc1 (stereo not given) the results were FLuc counter inactive, Rab9 prom act inactive, ELG1 genotox inactive, SMN2 splice up inactive, NPC1 promoter act inactive and ELG1 DNA repair inactive.
Screening O=C(NNC(=S)NC(=O)c1ccccc1)c1ccc(O)cc1 returned FLuc counter inactive, Rab9 prom act inactive, ELG1 genotox inactive, NPC1 promoter act inactive and ELG1 DNA repair inactive.
For COCCn1c(-c2ccc(Br)cc2)csc1=Nc1cccnc1 the results were FLuc counter inactive, Rab9 prom act inactive, ELG1 genotox inactive, SMN2 splice up inactive, NPC1 promoter act inactive and ELG1 DNA repair 12µM.
Screening Cc1ccccc1-n1c(C)cc(/C=C(\C#N)C(=O)NCC2CCCO2)c1C (stereo not given) returned FLuc counter 0.95µM, Rab9 prom act inconclusive, ELG1 genotox 10µM, SMN2 splice up inactive, NPC1 promoter act inactive and ELG1 DNA repair inconclusive.
`Nc1nn(-c2ccccc2)c(N)c1N=Nc1ccccc1` gave FLuc counter 3µM, Rab9 prom act inconclusive, ELG1 genotox 15µM, SMN2 splice up 8.9µM, NPC1 promoter act inconclusive and ELG1 DNA repair inconclusive.
`COc1ccc(/C=C/C(=O)c2ccccc2)c(OC)c1` gave FLuc counter 2.4µM, Rab9 prom act 1.8µM, ELG1 genotox inconclusive, SMN2 splice up inconclusive, NPC1 promoter act 3.2µM and ELG1 DNA repair inconclusive.
For N/C(=N\OC(=O)c1ccc(Cl)cc1)c1[nH]ncc1Br the results were FLuc counter 0.135µM, Rab9 prom act 3.16µM, ELG1 genotox inconclusive, NPC1 promoter act inconclusive and ELG1 DNA repair inconclusive.
